Screens as filed in PubChem.
HT1080 IDH1KD tx: kills HT-1080 cells with IDH1 knockdown; Potency, µM (series often up to 46.1 µM), hits mostly cytotoxic; HT-1080 IDH1 knockdown viability, ATP luminescence, 48 h; 2% of 360,000 active; AID 686971
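Knockdown cells (IDH1KD HT-1080) received compounds 2 h after plating at 750 cells/well and were kept 48 h at 37 °C in 5% FBS RPMI. A CellTiter-Glo luminescence read gave % activity for curve fitting.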
HT1080NT lethal: kills 2HG-producing HT-1080-NT fibrosarcoma cells. HT-1080-NT fibrosarcoma viability, CellTiter-Glo ATP luminescence, 48 h. Potency, µM (highest dose often 46.1 µM), hits mostly cytotoxic. 1.6% of 360,000 active. AID 686970;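 also: NT is the 2HG producing partner of a matched IDH1 knockdown line; nearly all actives have a fitted effect of over 55% in size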
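Viability by CellTiter-Glo luminescence after 48 h compound exposure at 37C of HT-1080-NT cells (750/well, RPMI, 5% FBS). % activity scaled between DMSO wells and medium-only wells, then curve-fitted and categorized by curve class.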
IL-1B inflam inh: inhibitors of inflammasome signaling (IL-1 beta secretion); THP-1 LPS/ATP IL-1B secretion, AlphaLISA, 16 h; hits give low values; activity change, % at 57.5 µM; 4.7% of 360,000 active; in the data active = activity change below about -50%; inconclusive = mostly about -30% to -49%
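Secreted IL-1B measured by AlphaLISA bead assay after 16 h compound exposure of THP-1 cells; compounds (final up to 57.5 uM) added 1 h before LPS (250 ng/mL) and ATP (1.25 mM) stimulation; lower signal means less secretion.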
TDP1 cell CPT: DT40-hTDP1 cell growth loss with CPT. chicken DT40 Tdp1-/-;hTDP1 cells + 20 nM CPT, ATP luminescence, 48 h. Potency, µM (titrated, usually from 46.2 µM), hits mostly inhibitors. 12% of 420,000 active. AID 686979; also: nearly all actives have a fitted effect of over 55% in size
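Cell growth measured by CellTiter-Glo luminescence after a minimum 48 h, 37 C compound exposure with 20 nM CPT in Tdp1-knockout DT40 cells stably expressing hTDP1, seeded 400/well; qHTS titration format.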
DT40 TDP1 no CPT: qHTS for Inhibitors of human tyrosyl-DNA phosphodiesterase 1 (TDP1): qHTS in cells in absence of CPT. Potency, µM (highest dose often 46.2 µM), usual class: inhibitors. 15% of 420,000 active. DT40 Tdp1-/- hTDP1 cells, no CPT, ATP luminescence, 48 h; also: nearly all actives have a fitted effect of over 55% in size
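Chicken DT40 Tdp1-/- cells complemented with human TDP1, screened without camptothecin (DMSO vehicle only), 400 cells/well. Compounds pin-transferred, cells incubated at 37 °C for at least 48 hr. Growth read as ATP-dependent luminescence (CellTiter-Glo, 30 min at RT).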
Large screens that a line does not name were inactive. In the library only some 19% were active in any assay of this set; here they are far more common. Unless noted, calls follow the shape of the dose curve; as a rule, active = well fitted curve in the direction sought with a large enough effect; inconclusive = small, poorly fitted or top-dose-only effect, or another doubt; inactive = no such curve, though single readings can be large; an effect the other way counts as inactive or inconclusive.

COc1ccc(-c2nc3ccc(C)cn3c2Cc2cccc(Cl)c2)cc1OC	HT1080 IDH1KD tx 18.4µM, HT1080NT lethal inconclusive, TDP1 cell CPT inconclusive, DT40 TDP1 no CPT 18.4µM
CCOC(=O)c1ccc(NC(=O)c2c(NC(=O)CCC(=O)O)sc3c2CCCCC3)cc1	DT40 TDP1 no CPT 29µM
O=C(COC(=O)C1(c2ccccc2)CC1)N1CCN(c2ccc(F)cc2)CC1	TDP1 cell CPT inconclusive, DT40 TDP1 no CPT inconclusive
COc1ccc(NS(=O)(=O)c2cccc(C(=O)N/N=C/c3ccccn3)c2)cc1	none
CCC1CN(C(=O)N2CCC(C(=O)NCc3ccco3)CC2)c2ccccc2O1 (configuration not stated)	TDP1 cell CPT inconclusive, DT40 TDP1 no CPT inconclusive
CC(Oc1ccccc1)C(=O)Nc1ccc(NC(=O)c2ccccc2)cc1 (configuration not stated)	none
Cc1cc(S(=O)(=O)Nc2ccc(N3CCOCC3)cc2)ccc1Br	DT40 TDP1 no CPT inconclusive
COc1ccccc1Nc1nc(N)nc(CSC(=S)N2CCCCC2)n1	TDP1 cell CPT 8.2µM, DT40 TDP1 no CPT 13µM
COc1ccc(-c2oc3ccccc3c(=O)c2O)cc1OC	none (no result: HT1080 IDH1KD tx, HT1080NT lethal, IL-1B inflam inh)
Fc1cccc(-c2cncc(N3CCN(CCN4CCCC4)CC3)n2)c1	HT1080 IDH1KD tx inconclusive, TDP1 cell CPT inconclusive, DT40 TDP1 no CPT inconclusive
COC(=O)C1=C(C(=O)OC)[C@@H]2N(Cc3ccccc3)c3ccccc3[C@@]23C[C@@H](C(=O)OC)N(C(=O)c2cccs2)C3=N1	HT1080 IDH1KD tx inconclusive, HT1080NT lethal inconclusive, TDP1 cell CPT 20.6µM, DT40 TDP1 no CPT inconclusive
CC(NC(=O)CN(C)Cc1cccc(F)c1)c1ccccc1 (configuration not stated)	none
Cc1ccc(SCC(=O)Nc2ccc(S(=O)(=O)Nc3nccs3)cc2)cc1	TDP1 cell CPT inconclusive, DT40 TDP1 no CPT 3.66µM
CCCCC(=O)OC1=C(C(=O)c2ccccc2)N(CC)S(=O)(=O)c2ccccc21	TDP1 cell CPT 21µM, DT40 TDP1 no CPT 7.3µM (no result: HT1080 IDH1KD tx, HT1080NT lethal, IL-1B inflam inh)
O=C1CC2(CCN(C(=O)c3ccc([N+](=O)[O-])cc3)CC2)Oc2ccccc21	TDP1 cell CPT inconclusive, DT40 TDP1 no CPT inconclusive
Cc1ccsc1C(=O)NCC(c1cccs1)N1CCOCC1 (configuration not stated)	HT1080 IDH1KD tx inconclusive, HT1080NT lethal 18µM, TDP1 cell CPT inconclusive, DT40 TDP1 no CPT inconclusive
CCOc1ccccc1N1CC(c2nc3ccccc3n2CCOc2ccc(OC)cc2)CC1=O (configuration not stated)	TDP1 cell CPT inconclusive, DT40 TDP1 no CPT 18.4µM (no result: HT1080 IDH1KD tx, HT1080NT lethal, IL-1B inflam inh)
O=S(=O)(c1ccccc1)N1N=C(c2cccs2)CC1c1ccc(Br)cc1 (configuration not stated)	TDP1 cell CPT 23µM, DT40 TDP1 no CPT 15µM
COc1ccc2c(c1)OCC(Cc1ccc(OC)c(O)c1)C2=O (configuration not stated)	TDP1 cell CPT 0.731µM, DT40 TDP1 no CPT 0.581µM (no result: HT1080 IDH1KD tx, HT1080NT lethal, IL-1B inflam inh)
O=C(C1CCOCC1)N1CCCC(N2CCN(c3ccc(F)cc3)CC2)C1 (configuration not stated)	none
CCOC(=O)[C@H]1[C@H]2COc3ccc(Cl)cc3[C@@H]2N2C(=O)c3ccccc3NC(=O)[C@@]12C	TDP1 cell CPT inconclusive, DT40 TDP1 no CPT inconclusive
Cc1cc(C(=O)OC(C(=O)Nc2ccc(C)c(Cl)c2)c2ccccc2)c(C)o1 (configuration not stated)	TDP1 cell CPT 23µM, DT40 TDP1 no CPT 29µM
COc1ccc(C(=O)Nc2ccc(Nc3ccccc3)cc2)cc1[N+](=O)[O-]	TDP1 cell CPT 23µM, DT40 TDP1 no CPT 21µM
O=C(c1ccncc1)N1CCCC(N2CCN(c3cccc(C(F)(F)F)c3)CC2)C1 (configuration not stated)	TDP1 cell CPT 16µM, DT40 TDP1 no CPT inconclusive
COc1ccc(NC(=O)c2ccc(NCCCN3CCOCC3)c([N+](=O)[O-])c2)cc1	IL-1B inflam inh inconclusive, TDP1 cell CPT 20.6µM, DT40 TDP1 no CPT 18.4µM
O=C(c1cc(-c2ccc(Cl)cc2)n[nH]1)N1CCc2ccccc2C1	none
O=C(Cc1csc(NC(=O)c2ccc(F)cc2)n1)NO	TDP1 cell CPT inconclusive, DT40 TDP1 no CPT inconclusive
O=C(N/N=C/c1ccccc1OCc1ccccc1)c1cccs1	TDP1 cell CPT inconclusive, DT40 TDP1 no CPT 14.6µM
N#C/C(=C(/O)COc1ccc(Cl)cc1)c1nc2ccccc2s1	TDP1 cell CPT inconclusive, DT40 TDP1 no CPT 9.2µM
COC(=O)c1ccc2c(=O)n(Cc3ccco3)c(SCC(=O)Nc3ccc(C)c(Cl)c3)nc2c1	TDP1 cell CPT 10µM, DT40 TDP1 no CPT 21µM
O=C(Nc1ncc(S(=O)(=O)c2ccc([N+](=O)[O-])cc2)s1)c1ccc2ccccc2c1	TDP1 cell CPT 16µM, DT40 TDP1 no CPT inconclusive
Cn1c(-c2cccc(F)c2)nc2c1c(=O)[nH]c(=O)n2Cc1ccccc1	HT1080 IDH1KD tx inconclusive, HT1080NT lethal inconclusive
COc1ccc(CNC(=O)C(C)N(Cc2ccccc2OC)C(=O)c2snc(C(N)=O)c2N)cc1 (configuration not stated)	TDP1 cell CPT inconclusive, DT40 TDP1 no CPT inconclusive
COc1ccc(S(=O)(=O)NCC2CCC(C(=O)NCC(OC)OC)CC2)cc1 (configuration not stated)	none
CCOC(=O)C1(c2ccccc2)SC(C(=O)OCC)(c2ccccc2)S1 (configuration not stated)	IL-1B inflam inh -66, DT40 TDP1 no CPT inconclusive
CCN(CC)C(=O)c1ccc2c(=O)n(Cc3cccc(Br)c3)c(=S)[nH]c2c1	TDP1 cell CPT 23µM, DT40 TDP1 no CPT 15µM
NC(=O)CC(NC(=O)c1cccc(Br)c1)c1ccc(NC2CCC2)c([N+](=O)[O-])c1 (configuration not stated)	TDP1 cell CPT inconclusive
Cc1ccc(Cn2ncc(Cl)c(Cl)c2=O)cc1	HT1080 IDH1KD tx inconclusive, HT1080NT lethal inconclusive, IL-1B inflam inh -102.6, TDP1 cell CPT 5.17µM, DT40 TDP1 no CPT 3.26µM
COc1ccc(-c2nc(SCC(=O)NCc3ccco3)c(-c3ccccc3)[nH]2)cc1OC	TDP1 cell CPT inconclusive, DT40 TDP1 no CPT inconclusive
COc1ccccc1-c1ccc(/C=C2/C=C(C)OC2=O)o1	TDP1 cell CPT 13µM, DT40 TDP1 no CPT 10.3µM
COc1ccc(C(=O)Cn2cnc3ccc(Cl)cc3c2=O)cc1F	none
CC(O)CNc1nc2c(c(=O)n(Cc3ccc(Cl)cc3)c(=O)n2C)n1C (configuration not stated)	TDP1 cell CPT inconclusive, DT40 TDP1 no CPT inconclusive
CC(=O)c1ccc(C(=O)Nc2ccc(N3CCOCC3)cc2)cc1	none
COc1ccc(N2CCN(C(=O)CCCN3C(=O)c4cccc5cccc(c45)C3=O)CC2)cc1	TDP1 cell CPT inconclusive, DT40 TDP1 no CPT 16.4µM
Cc1c(C(=O)N2CCN(C)CC2)sc2ncnc(NCC3(c4ccccc4)CCOCC3)c12	none (no result: HT1080 IDH1KD tx, HT1080NT lethal, IL-1B inflam inh)
COc1ccccc1N(CN1C(=O)c2ccccc2C1=O)C(=O)c1cccc(C)c1	TDP1 cell CPT 20.6µM, DT40 TDP1 no CPT inconclusive
CCN(CC)c1ccc(/C=C/c2nccc3ccccc23)cc1	TDP1 cell CPT inconclusive, DT40 TDP1 no CPT 13µM (no result: HT1080 IDH1KD tx, HT1080NT lethal, IL-1B inflam inh)
CN(C)S(=O)(=O)c1ccc(Cl)c(C(=O)Nc2cccc([N+](=O)[O-])c2)c1	TDP1 cell CPT 18.4µM, DT40 TDP1 no CPT 20.6µM
